{"source": "PubChem BioAssay (NCI)", "note": "This is part of a sample that, as a whole, favours compounds with a hit. Of some 83,000 tested, about 20% had one in any assay.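 Step 1: grow cells in 96-well plates. Step 2: add test compound at a single concentration. Step 3: incubate 48 h. Step 4: record percent growth.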 Unmarked numbers belong to inactive results. Calls of active or inactive are those of the source. Rule for the calls: active = growth percent below 10; inactive = the rest.", "data": [{"system": "SK-MEL-5 melanoma", "test": "NCI-60 one-dose screen, 48 h (100 = growth as untreated, 0 = no growth, -100 = all killed)", "conditions": "10 µM unless noted", "values": [{"smiles": "CN(C)CCC(O)(Cc1ccccc1)c1ccccc1", "note": "(centres undefined)", "growth": "108%"}, {"smiles": "Clc1ccc2c(NCCCN3CCN(c4nc(-n5ccnc5)nc5ccccc45)CC3)ccnc2c1", "growth": "-94.8% (active)"}, {"smiles": "Cn1ncc2c(Nc3ccc(Br)cc3)nc(Nc3ccc(Br)cc3)nc21", "growth": "47.6%"}, {"smiles": "OC(COc1cccc2ccccc12)CN1CCN(c2ccccc2)CC1", "note": "(centres undefined)", "growth": "90.4%"}, {"smiles": "O=c1[nH]c(=O)n(C2CC(O)C(CO)O2)cc1CO", "note": "(centres undefined)", "growth": "108%"}, {"smiles": "COc1cc2oc(-c3cccc(C(=O)Nc4ccc(C#N)cc4)c3)cc(=O)c2c(O)c1OC", "growth": "70.3%"}, {"smiles": "C=C(Cl)COC(=O)C(C)(C)O", "growth": "106%"}, {"smiles": "CC(C)(C)OC(=O)N1Cc2cc3ccccc3nc2C1CO", "note": "(centres undefined)", "growth": "96.9%"}, {"smiles": "COC1(CC[C@@H](C)COC2OC(CO)C(O)C(O)C2O)O[C@H]2C[C@H]3[C@@H]4CC=C5C[C@@H](OC6OC(CO)C(OC7OC(C)C(O)C(O)C7O)C(O)C6OC6OC(C)C(O)C(O)C6O)CC[C@]5(C)[C@H]4CC[C@]3(C)[C@H]2[C@@H]1C", "note": "(some centres undefined)", "growth": "-65.1% (active)"}, {"smiles": "COc1cc(-c2cc(-c3ccc(Nc4nc(Nc5ccccc5)nc(Nc5ccc(Cl)cc5)n4)cc3)nc(N)n2)cc(OC)c1OC", "growth": "43.1%"}, {"smiles": "CN(C)c1ccc(C#Cc2c(F)cccc2Cl)cc1", "growth": "85.3%"}, {"smiles": "NC(N)=N/N=C(/c1ccccc1)c1ccc(N)cc1", "growth": "101%"}, {"smiles": "N=C(N)c1ccc(-c2ccc(-c3ccc(Cl)cc3Cl)o2)cc1", "growth": "72.5%"}, {"smiles": "O=C(Oc1ccc[nH]c1=O)c1cc([N+](=O)[O-])cc([N+](=O)[O-])c1", "growth": "105%"}]}]}
